According to PubChem BioAssay (NCI):
Compounds without any hit were thinned out: in the full panel of roughly 83,000, 20% have a hit.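 The test compound was applied at a single concentration to cells in 96-well plates for 48 hours, and percent growth was recorded.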 Unmarked numbers belong to inactive results. The source made the active and inactive calls. Rule for the calls: active = growth percent below 10; inactive = the rest.

Experiments:
Assay in all cases: NCI-60 one-dose screen, 48 h (100 = growth as untreated, 0 = no growth, -100 = all killed)
RPMI-8226 leukemia = details: 10 µM unless noted
OVCAR-8 ovarian = details: 10 µM unless noted
OVCAR-5 ovarian = details: 10 µM unless noted
OVCAR-4 ovarian = details: 10 µM unless noted
IGROV1 ovarian = details: 10 µM unless noted
OVCAR-3 ovarian = details: 10 µM unless noted
HS 578T breast = details: 10 µM unless noted
NCI/ADR-RES ovarian = details: 10 µM unless noted
T-47D breast = details: 10 µM unless noted
BT-549 breast = details: 10 µM unless noted
MDA-MB-435 melanoma = details: 10 µM unless noted
SW-620 colon = details: 10 µM unless noted
MCF7 breast = details: 10 µM
HCT-116 colon = details: 10 µM unless noted
HCC-2998 colon = details: 10 µM unless noted
KM12 colon = details: 10 µM unless noted

SMILES | growth (RPMI-8226 leukemia) | growth (OVCAR-8 ovarian) | growth (OVCAR-5 ovarian) | growth (OVCAR-4 ovarian) | growth (IGROV1 ovarian) | growth (OVCAR-3 ovarian) | growth (HS 578T breast) | growth (NCI/ADR-RES ovarian) | growth (T-47D breast) | growth (BT-549 breast) | growth (MDA-MB-435 melanoma) | growth (SW-620 colon) | growth (MCF7 breast) | growth (HCT-116 colon) | growth (HCC-2998 colon) | growth (KM12 colon)
COc1cc(/C=C2\CN(C)C/C(=C\c3cc(CN4CCCC4)c(O)c(OC)c3)C2=O)cc(CN2CCCC2)c1O | 81% | 65.5% | 94.5% | 65.8% | 82% | 50% | 87.8% | 100% | 79.7% | 94.1% | 67.6% | 54.5% | 26.3% | 40.4% | 96% | 48.3%
COc1ccc(/C=C/C(=O)c2ccc(Nc3nc(NCCO)nc(Nc4ccc(Cl)cc4)n3)cc2)cc1 | 8.06% (active) | 71.8% | 95.7% | 62.6% | 98% | 73.1% | 87.5% | 83.2% | 38% | 61.3% | 65.4% | 91.1% | 12.9% | 19.8% | 57.2% | 41%
COc1cccc2c1C=C1CCCCC3=Cc4c(OC)cccc4OC13O2 | 42.6% | 53.1% | 63.9% | 57.7% | 57.5% | 14.2% | 42.8% | 16.5% | 40.3% | 64% | -15.8% (active) | 27.2% | 26.5% | 22.1% | 71.1% | 32.3%
C[C@@H](C(=O)NCCCC#Cc1cnc(Nc2ccc(C#N)cc2)nc1NC1CC1)N(C)C(=O)/C=C/CN(C)C | 14.9% | 55.9% | 66.3% | 38.7% | 41.1% | 29.3% | 59% | 78.2% | 54.9% | 32.3% | 24.5% | 42.1% | 17.3% | 27.7% | 64.5% | 17.7%
CNCCNc1nc2ccccc2c2c(=O)c3cccc(C)c3sc12 | -30.5% (active) | 37.4% | 55.3% | 29.4% | 18.1% | 47.7% | 61.6% | 44.6% | 49.3% | 76.4% | 6.07% (active) | -62.4% (active) | -66.1% (active) | -91.4% (active) | -43.2% (active) | -29.9% (active)
O=C(c1nc2ccccc2[nH]1)C1C(c2ccc([N+](=O)[O-])cc2)C2CC3CCCCC3N2[C@@]12C(=O)Nc1cc(Cl)ccc12 (some centres undefined) | 6.29% (active) | 35% | 46.3% | 20.6% | 24.9% | 29.6% | 54.6% | 29.2% | 28.8% | 46.9% | 23% | 31.6% | 7.25% (active) | 17.9% | 31.6% | 29.1%
CNCCNc1nc2ccccc2c2c(=O)c3cc(OC)ccc3sc12 | -17.2% (active) | 26.3% | 70.8% | 29.7% | 42.8% | -40.7% (active) | 56% | 51.5% | -33.6% (active) | 76.1% | -86.1% (active) | -78.3% (active) | -56.9% (active) | -82.3% (active) | -68.7% (active) | -75.7% (active)
Cc1cc2c(c(C)c1Cl)C(=O)/C(=C/c1cccc([N+](=O)[O-])c1)O2 | 108% | 94.4% | 100% | 86.5% | 96.6% | 107% | 95.8% | 101% | 98.4% | 106% | 99.5% | 104% | 66% | 103% | 102% | 103%
COC(=O)c1ccc(NC(=O)CSc2nc3ccccc3c(=O)n2-c2ccccc2)cc1 | 89.4% | 101% | 94.7% | 90.6% | 90.9% | 92.6% | 101% | 104% | 92.1% | 94.4% | 104% | 105% | 106% | 97.7% | 98.8% | 99.8%
CC(C)c1ccc(S(=O)(=O)NC(=O)NC2CCCC2)cc1 | 105% | 98.5% | 97.4% | 97.2% | 105% | 110% | 103% | 105% | 98.9% | 100% | 100% | 97.9% | 93.2% | 97.5% | 108% | 103%
O=Cc1c(OCc2cnnn2CC(=O)Nc2ccc(Cl)cc2)ccc2ccccc12 | 105% | 99.2% | 94.8% | 100% | 96% | 103% | 101% | 102% | 104% | 90.4% | 104% | 99.2% | 81.5% | 104% | 111% | 101%
COc1ccc(Cn2cc(Cn3c(=O)c(-c4nc5ccccc5[nH]4)cc4ccccc43)nn2)c(OC)c1OC | 16.1% | 23.9% | 19.1% | 0.605% (active) | 27% | -32.5% (active) | -9.86% (active) | -2.32% (active) | 29.7% | -12.2% (active) | -79.6% (active) | 16.9% | 17.1% | 5.1% (active) | -11.7% (active) | 4.44% (active)
CC1(O)COCCCCOc2c(CN)cccc2NC(=O)c2nc(cnc2N)-c2ccc(cc2)S(=O)(=O)C(C)(C)C1 (centres undefined) | -36.8% (active) | -22.8% (active) | 3.73% (active) | -70.2% (active) | -57.3% (active) | -77.2% (active) | -53.2% (active) | 48.5% | -19.8% (active) | 85.4% | -93.4% (active) | -64.2% (active) | -79.4% (active) | -56.5% (active) | -1.91% (active) | -72.7% (active)
NCCCNc1nc2ccccc2c2c(=O)c3cc(F)ccc3sc12 | -2.73% (active) | 2.1% (active) | 26.8% | 33% | 20.1% | -16.4% (active) | 34.6% | 11.4% | -39% (active) | 81.1% | -91% (active) | -83.5% (active) | -69.8% (active) | -78.2% (active) | -68.8% (active) | -73.7% (active)
CCN1C(=O)N(c2ccccc2)C2NN=c3s/c(=C4\C(=O)N(C(C)C)c5ccccc54)c(=O)n3C21 (centres undefined) | 32% | 31.6% | 45.3% | 45.8% | 28.5% | 1.06% (active) | 24.6% | 15.7% | 53.8% | 12.7% | -21.2% (active) | 35.2% | 20.6% | 4.19% (active) | 33.4% | 14.5%
O=C1/C(=C/c2ccc(O)cc2)COc2ccc(O)cc21 | 8.89% (active) | 108% | 104% | 102% | 97.3% | 108% | 98.5% | 98.7% | 103% | 106% | 94.8% | 87.2% | 51.6% | 86.1% | 108% | 64.7%
COc1cc(CNC(=O)Cc2ccccc2)ccc1OCc1cn(-c2ccc(F)cc2)nn1 | 89.8% | 95.5% | 108% | 78.2% | 106% | 107% | 99.1% | 94.7% | 94.7% | 99.8% | 98.4% | 109% | 91.8% | 102% | 106% | 108%
CCCCN1CCN(c2ccc3nc(-c4ccc5nc(-c6ccc(OC)c(OC)c6)[nH]c5c4)[nH]c3c2)CC1 | -19% (active) | 3.24% (active) | 13.7% | -46.1% (active) | -13.2% (active) | -46.8% (active) | -18.7% (active) | 91% | 17.6% | -59% (active) | -64.5% (active) | -50.8% (active) | -67.2% (active) | -80.2% (active) | -70.2% (active) | -53.5% (active)
CNCCNc1nc2ccccc2c2c(=O)c3cc(F)ccc3sc12 | -3.62% (active) | 17.3% | 86.4% | 49.1% | 37.6% | 40.4% | 56.9% | 62.4% | -13.4% (active) | 82.4% | -61.1% (active) | -63.3% (active) | -44.5% (active) | 0.271% (active) | -41.8% (active) | -33.8% (active)
